Assay results taken from PubChem BioAssay AID588726 (The Scripps Research Institute Molecular Screening Center, 2011).
Hit rate of the full screen: of about 360,000 compounds, about 8,200 (2.3%) were called active. Cut-off read from the data, not from the text of the source: active = inhibition above about 27%; inactive = the rest. What follows is part of a selection rich in actives, with near analogues and random picks from the rest.

These compounds were tested against Fructose-bisphosphate aldolase (Mycobacterium tuberculosis (strain ATCC 25618 / H37Rv)) (UniProt P9WQA3) (assay: Mtb FBA enzyme inhibitors, primary screen, biochemical, fluorescence, strain H37Rv (AID 588726;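 note: 0% = vehicle and 100% = reference inhibitor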)). Settings: purified M. tuberculosis FBA, fluorescence read-out, at 1 µM, hits give high values.
Chain of Fructose-bisphosphate aldolase (Mycobacterium tuberculosis (strain ATCC 25618 / H37Rv)) (P9WQA3 whole entry, looked up): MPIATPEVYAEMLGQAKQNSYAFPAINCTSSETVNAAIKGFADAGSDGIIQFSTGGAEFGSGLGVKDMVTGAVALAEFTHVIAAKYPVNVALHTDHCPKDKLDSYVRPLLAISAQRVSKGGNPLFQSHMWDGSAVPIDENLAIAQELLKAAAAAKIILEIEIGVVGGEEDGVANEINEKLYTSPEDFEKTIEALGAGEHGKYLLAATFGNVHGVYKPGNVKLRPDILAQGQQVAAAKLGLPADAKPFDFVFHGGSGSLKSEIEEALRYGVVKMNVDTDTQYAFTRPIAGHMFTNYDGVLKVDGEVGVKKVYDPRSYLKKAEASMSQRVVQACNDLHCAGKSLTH

SMILES | inhibition
CC1CCCCC1NC(=O)CN1CCC(O)(c2ccc3c(c2)OCO3)CC1 (stereo not drawn) | -4.2% (inactive)
COc1ccc(-n2cnc3cc(NCc4ccco4)ccc32)cc1 | -1.49% (inactive)
CCOC(=O)c1cnn(Cc2ccccc2Cl)c1N | -1.37% (inactive)
COc1cccc2sc3cc(NCC[C@@H]4CCCN4C)ccc3c(=O)c12 | 40.4% (active)
CCOC(=O)c1cc(C(C)C)sc1NC(=O)COC(=O)c1nccnc1N | 55.2% (active)
CC1CC(C)(C)CC2(C1)NC(=O)N(CC(=O)Nc1nccs1)C2=O (stereo not drawn) | 1.81% (inactive)
CCOc1ccc(C2=CC(c3ccccc3)n3ncnc3N2)cc1 (stereo not drawn) | 48.9% (active)
CN1CCc2c(sc3c2c(NCc2ccco2)nc2nnnn23)C1 | 37.5% (active)
COc1cc(/C=C/C(=O)O)cc(S(=O)(=O)Nc2ccccc2SC)c1OC | -0.58% (inactive)
CC(C)C(c1nnnn1C(C)(C)C)N1CCN(Cc2cccnc2)CC1 (stereo not drawn) | 0.62% (inactive)
C/C(=N\NC(=O)c1ccc(CSc2nc(C)cc(C)n2)cc1)C1CCCCC1 | -4.8% (inactive)
c1ccc2c(c1)CSc1sccc1C2=C1CCNCC1 | 4.51% (inactive)
O=C(CN1C(=O)NC2(CCCC2)C1=O)Nc1ccc(F)c(F)c1F | -0.1% (inactive)
CC1CN(c2cc(=O)n(Cc3ccc(F)cc3)c(=O)[nH]2)CC(C)O1 (stereo not drawn) | -1.34% (inactive)
Cc1ccc(S(=O)(=O)NCc2nc3ccccc3c(=O)n2N)cc1 | 0.87% (inactive)
COc1ccc(CNC(=O)CN(C(=O)c2csnn2)c2cnc3ccccc3c2)cc1 | 3.6% (inactive)
CCCCNc1nc2ccccc2nc1NS(=O)(=O)c1cccs1 | 6.38% (inactive)
Cc1cc(C)cc(NC(=O)N2CCC(NC(=O)c3ccc(F)cc3)CC2)c1 | -6.06% (inactive)
CC(C)(C)C(=O)CSc1nc2ccccc2o1 | 2.23% (inactive)
O=[N+]([O-])c1ccc2nc(-c3ccccn3)[nH]c2c1 | -3.65% (inactive)
COCCCNC(=S)N(CCN(C)C)Cc1cc2cc3c(cc2[nH]c1=O)OCCO3 | 28.8% (active)
Brc1ccc(C2=CC(c3ccco3)n3ncnc3N2)cc1 (stereo not drawn) | 31.5% (active)
COc1ccc(C)cc1NC(=O)CSc1nnc2ccc(-c3ccccn3)nn12 | 5.79% (inactive)
O=C(CSc1nc(-c2ccccc2)cs1)Nc1cccc([N+](=O)[O-])c1 | 0.01% (inactive)
Cc1ccc(S(=O)(=O)N2CCN(C(=O)COC(=O)c3c(C)cc(C)cc3C)CC2)c(C)c1 | -1.2% (inactive)

SMILES | inhibition
Cc1cccc(NC(=O)c2cc(S(=O)(=O)N3CCC4(CC3)OCCO4)ccc2F)c1 | -0.22% (inactive)
O=[N+]([O-])c1cccc(Nc2c3ccccc3nc3ccccc23)c1 | 122% (active)
Cc1cc(C)cc(OCC(=O)NNC(=O)c2cc3ccccc3oc2=O)c1 | 1.86% (inactive)
Cc1ccc(C(=O)OCC(=O)Nc2ccc(Cl)cn2)cc1S(=O)(=O)N1CCOCC1 | -2.24% (inactive)
CC(C)OCCCNc1ncnc2c1[nH]c1ccc(F)cc12 | 31.8% (active)
COc1ccc(C(=O)N(CCN2CCOCC2)CC(=O)NC2CCCC2)cc1OC | -0.65% (inactive)
Oc1ccc(Br)cc1C=Nc1ccc2[nH]ncc2c1 | 39.7% (active)
COc1ccc(NC(=O)N2CCC3(CC2)OCCO3)c(OC)c1 | -0.76% (inactive)
CCCSc1ncccc1C(=O)O | 0.16% (inactive)
Cc1nn(-c2ncccn2)c2c1C(=O)CC(C)(C)C2Br (stereo not drawn) | 4.4% (inactive)
COCCCn1c(SCC(=O)NC2CCCC2)nnc1-c1ccccc1 | -5.58% (inactive)
O=C(Nn1c(-c2ccc(Cl)cc2)nc2ccccc2c1=O)c1cccnc1Cl | 15% (inactive)
O=C(NC1CCCC1)C(c1c(F)cccc1Cl)N(C(=O)c1csnn1)C1CC1 (stereo not drawn) | -1.18% (inactive)
O=C(COc1ccc([N+](=O)[O-])cc1Cl)Nc1ccc2[nH]c(=O)[nH]c2c1 | -1.08% (inactive)
CNC(=O)c1ccc(CN(C)C(=O)c2cc(C3CC3)nc3c2cnn3C(C)C)cc1 | -0.03% (inactive)
CC(=O)Nc1cccc(Nc2ccc(C#N)cc2)c1 | 0.34% (inactive)
O=C(CCc1ccccc1)Nc1cccc(-c2nnc(-c3ccco3)o2)c1 | 26.9% (active)
O=C(c1cccc(N2CCCC2=O)c1)N1CCOCC1 | -17.6% (inactive)
Cn1nnnc1-c1cc(Cl)cc(Cl)c1 | -1.41% (inactive)
Cn1ncc(N2CCN(S(=O)(=O)c3ccc(Br)cc3)CC2)c(Cl)c1=O | -2.21% (inactive)
CC1(C)Cc2c(sc3nc(SCC(=O)NCc4ccccc4)n(-c4ccccc4)c(=O)c23)CS1 | 1.67% (inactive)
CC1(C)Oc2ccc3ccc(=O)oc3c2/C(=C/NCCO)C1=O | 2.48% (inactive)
CCC1Oc2ccccc2N(CC(=O)NCCCN2CCN(CC)CC2)C1=O (stereo not drawn) | -0.48% (inactive)
O=C(NCCN1CCOCC1)c1c(F)c(F)c(F)c(F)c1F | -2.22% (inactive)
CCOC(=O)C1(Cc2ccc(Cl)cc2)CCN(C(=O)C2=NNC(=O)CC2)CC1 | -6.86% (inactive)

SMILES | inhibition
CC1(C(=O)NCC2CCOCC2)Cc2c(-c3cccc(C(N)=O)c3)ccnc2O1 (stereo not drawn) | -0.46% (inactive)
CN(C)C(=O)CCC(=O)N1CCCCC1C(=O)Nc1ccc(Oc2ccccc2F)cc1 (stereo not drawn) | -1.93% (inactive)
COc1ccc(CCNC(=O)C2CC3Cn4c(nc5cc(C)c(C)cc54)C3N2C)cc1 (stereo not drawn) | 1.06% (inactive)
O=C(O)CC(Cn1cnnn1)c1ccccc1 (stereo not drawn) | 3.12% (inactive)
COCc1c(C(=O)OCC(=O)Nc2ccc(OC(F)F)cc2)oc2ccccc12 | 1.74% (inactive)
Cc1cc(N2C(=O)c3ccc(C(=O)NCc4ccccc4)cc3C2=O)no1 | 0.51% (inactive)
CCOC(=O)N1CCN(Cc2nc3cc(NC(=O)CC)ccc3n2CC)CC1 | 0.91% (inactive)
O=C1OCC2=C1C(c1ccccc1)CC(=O)N2c1cccc(F)c1 (stereo not drawn) | -3.03% (inactive)
CN(C)CCNC(=O)c1ccc(Cl)c2cc3ccccc3nc12 | 9.35% (inactive)
CCC(=O)Nc1ccc2nn(-c3ccc(F)cc3)nc2c1 | 102% (active)
C=CCn1cc(C(=O)NCc2ccc(Cl)cc2)c(=O)c2cc(S(=O)(=O)N(CC)CC)ccc21 | 3.32% (inactive)
COc1ccc(NC2CC(=O)N(C)C2=O)cc1 (stereo not drawn) | 1.09% (inactive)
O=c1[nH]cnc(O)c1C(c1ccc(F)cc1)c1c(O)nc[nH]c1=O | 1.39% (inactive)
Cc1cc(NCc2ccco2)n2c(nc3ccccc32)c1C#N | 162% (active)
O=C(Cc1ccccc1Cl)N1CCN(c2ccccn2)CC1 | 10.2% (inactive)
N#Cc1ccc(OCc2nnc(-c3ccc([N+](=O)[O-])cc3)o2)cc1 | 0.59% (inactive)
O=S(=O)(Nc1ccc2[nH]ncc2c1)c1ccccc1Cl | -2.11% (inactive)
CC(=O)N1CCSc2ccc(S(=O)(=O)N3CCC(C)CC3)cc21 | 3.62% (inactive)
CCOC(=O)c1c(-c2ccccc2)oc2ccc(OCC(=O)NN)cc12 | 58.4% (active)
CCCCn1c(SCc2ncc(-c3ccccc3)o2)nc2cc(S(N)(=O)=O)ccc21 | -3.35% (inactive)
COC(=O)c1sc(N)c(C(=O)OC)c1COC(=O)CNS(=O)(=O)c1ccc(C)cc1 | 1.77% (inactive)
Clc1ccc(-c2nc3ccccn3c2CN2CCSCC2)cc1 | 0.24% (inactive)
COC(=O)[C@@H]1C[C@@]2(O)[C@@H](O)[C@@H](O)[C@@H](O)C[C@H]2N1Cc1ccc(C)s1 | -1.21% (inactive)
CCCCCN1CC(O)=C(c2ccccc2)C1=N | -3.67% (inactive)
CC(=O)Nc1cccc(-c2ccnc3c2CC(C)(C(=O)NCc2ccccc2)O3)c1 (stereo not drawn) | 1.41% (inactive)

SMILES | inhibition
O=C(Nc1cccc(Cl)c1)c1cncn1-c1ccc(F)cc1 | 6.15% (inactive)
CN(C(=O)CSc1nnnn1-c1ccccc1)C1CCCCC1 | 5.06% (inactive)
CC(C)=NN1C(=O)c2ccccc2NC1(C)C | 36.7% (active)
CCOC(=O)N1CCN(C(=O)COc2ccc3oc4c(c3c2)CCCC4)CC1 | 0.5% (inactive)
CCCN1C2=C(C(=O)CCC2)C(c2ccc(O)c(Br)c2)C2=C1CCCC2=O | -1.2% (inactive)
Nn1c(SCC(=O)NC2CCCC2)nnc1-c1ccccc1F | -0.66% (inactive)
COCCCn1c(CCC(=O)O)ccc1-c1ccc(F)cc1 | 50.6% (active)
Cc1nccn1-c1ccc(NC(=O)[C@H]2O[C@@H](n3cnc4c(N)ncnc43)[C@H](O)[C@@H]2O)cc1 | 0.84% (inactive)
COc1ccc(NC(=O)CSc2nnc(C3CC3)n2C)cc1S(=O)(=O)N1CCCCC1 | -1.4% (inactive)
Cc1ccc(C(=O)OC(C)CN2CCOCC2)cc1 (stereo not drawn) | -3.53% (inactive)
CCCCN(C)CCC(=O)Nc1ccc(Cl)cc1 | 0.51% (inactive)
CCOCCCNC(=O)c1cn(CC(C)C)c(=O)c2c1c1ccccc1n2C | 25.3% (inactive)
O=C(Nc1cccc2ccccc12)N1CCN(Cc2ccc3c(c2)OCO3)CC1 | 41.2% (active)
COc1ccc(-n2cc(CNC3CCOCC3)c(-c3cccc(F)c3)n2)cc1 | 50.5% (active)
Cc1cc(=O)oc2c(C)c(OC(C)C(=O)NC3CCN(Cc4ccccc4)CC3)ccc12 (stereo not drawn) | 14.6% (inactive)
O=S1(=O)CCOC[C@H](Cc2ccccc2)N1Cc1ccccc1Br | -3.56% (inactive)
CCn1c(SC)nc(O)c(C(c2ccc(OC)c(O)c2)c2c(O)nc(SC)n(CC)c2=O)c1=O | 0.76% (inactive)
O=c1[nH]cccc1-c1nc2ccccc2n1Cc1ccc(Cl)cc1 | 187% (active)
CCN(C(=O)COC(=O)CCC(=O)c1cccs1)C1CCCCC1 | 4.65% (inactive)
CCCc1cc(=O)[nH]c(SCc2cc(=O)oc3c(C)c(C)ccc23)n1 | -1.06% (inactive)
CC1CCN(S(=O)(=O)c2ccc3c(ccn3CC(=O)O)c2)CC1 | -0.33% (inactive)
Cc1ccc(C2CC(c3cccc(Br)c3)n3nc(N)nc3N2)cc1 (stereo not drawn) | 5.98% (inactive)
CCCCn1c(N)c(N(Cc2ccccc2OC)C(=O)COc2cc(C)ccc2Cl)c(=O)[nH]c1=O | 1.47% (inactive)
